# Measured values: publication PMC4336329 (PLoS ONE, 2015)
# About 2,200 (0.71%) of roughly 310,000 compounds showed an effect of 50% or more. The effect is printed as a negative number. Many of the other results were omitted from the sample, so strong results are more common in it than they were.
# Biological target: human ether-à-go-go-related gene (hERG) potassium channel (human, UniProt Q12809)
# Assay: primary screen, population patch clamp on CHO cells stably expressing hERG; higher = less effect of the substance
# Sequence of human ether-à-go-go-related gene (hERG) potassium channel (Q12809 whole entry, looked up): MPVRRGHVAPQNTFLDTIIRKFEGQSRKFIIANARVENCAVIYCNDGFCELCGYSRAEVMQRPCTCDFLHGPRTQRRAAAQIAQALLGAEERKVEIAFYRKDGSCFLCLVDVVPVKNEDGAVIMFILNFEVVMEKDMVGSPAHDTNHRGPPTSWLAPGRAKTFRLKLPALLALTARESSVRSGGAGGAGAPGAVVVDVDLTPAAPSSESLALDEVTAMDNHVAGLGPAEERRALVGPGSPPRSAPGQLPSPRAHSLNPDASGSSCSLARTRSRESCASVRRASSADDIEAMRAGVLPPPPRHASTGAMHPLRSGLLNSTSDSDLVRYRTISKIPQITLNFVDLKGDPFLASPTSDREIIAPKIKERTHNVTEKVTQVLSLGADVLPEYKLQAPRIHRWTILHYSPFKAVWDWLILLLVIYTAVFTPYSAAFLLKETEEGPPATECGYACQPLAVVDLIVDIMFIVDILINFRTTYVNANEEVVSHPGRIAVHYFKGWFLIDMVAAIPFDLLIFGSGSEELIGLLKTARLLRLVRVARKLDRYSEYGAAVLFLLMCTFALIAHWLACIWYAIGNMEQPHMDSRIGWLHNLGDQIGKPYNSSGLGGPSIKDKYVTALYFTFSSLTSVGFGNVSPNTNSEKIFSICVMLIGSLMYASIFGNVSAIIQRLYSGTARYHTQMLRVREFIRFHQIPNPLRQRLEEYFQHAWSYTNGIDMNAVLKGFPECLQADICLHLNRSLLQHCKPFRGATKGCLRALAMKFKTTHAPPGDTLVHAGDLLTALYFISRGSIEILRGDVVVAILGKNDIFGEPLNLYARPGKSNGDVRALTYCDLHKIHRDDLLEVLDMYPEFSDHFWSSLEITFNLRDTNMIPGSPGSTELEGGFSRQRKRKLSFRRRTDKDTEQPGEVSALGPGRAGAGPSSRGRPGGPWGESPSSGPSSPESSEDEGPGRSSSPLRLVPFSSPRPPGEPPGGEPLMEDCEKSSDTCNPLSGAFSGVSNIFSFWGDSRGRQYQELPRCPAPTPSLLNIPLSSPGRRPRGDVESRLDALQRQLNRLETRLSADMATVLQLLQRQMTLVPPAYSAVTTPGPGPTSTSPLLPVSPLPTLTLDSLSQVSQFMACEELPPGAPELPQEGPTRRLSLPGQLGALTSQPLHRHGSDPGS
row,Structure (SMILES),"hERG current change (%, negative = inhibition) at 1uM"
1,C/C(=N/NC(=O)c1ccco1)c1cccc(NC(=O)c2ccc(C)o2)c1,-8.71%
2,CN(C)S(=O)(=O)N1CCN(c2cc(Cl)ccc2Cl)CC1,16.5%
3,COc1ccc(OC)c(N2C(=O)CC(Cc3cc(C)cc(C)c3)C2=O)c1 (centres unmarked),5.71%
4,COc1ccc(/C=C(\NC(=O)c2ccc(Cl)cc2)C(=O)NCCCN2CCOCC2)cc1OC,9.09%
5,COc1ccc(C(C(O)C(=O)c2c[nH]c3ccccc23)N2CCN(c3ccc(OC)cc3)CC2)cc1 (centres unmarked),2.28%
6,CC(C)c1ccc(-c2nc(N3CCCCCC3)nc3n[nH]c(N)c23)cc1,10.2%
7,CCOc1ccc(NC(=O)CN(C)C(=O)c2ccc(COc3ccccc3)cc2)cc1OCC,4.94%
8,COc1ccc(C(=O)CN2CCN(S(=O)(=O)c3cccc([N+](=O)[O-])c3)CC2)cc1OC,3.44%
9,COC(=O)C1=C(c2cc3ccccc3o2)C[C@@H]2CC[C@H]1N2C(=O)N1CCCC1,7.5%
10,Cc1ccccc1OCCN=Cc1c(O)n(C)c(=O)n(C)c1=O,10.2%
11,CCn1c(/C(C#N)=N/O)nc2ccccc21,6.1%
12,Cc1ccc(Oc2nc(C(F)(F)F)nc3ccccc23)cc1,6.66%
13,c1cnc2ccc(C(c3nnnn3C3CCCC3)N3CCN4CCCC4C3)cc2c1 (centres unmarked),-19.5%
14,CCCn1c(=N)n(CCOc2ccc(OC)cc2)c2ccccc21,-22%
15,O=C(O)C(=O)O.O=C(c1ccc([N+](=O)[O-])cc1)N1CCN(Cc2ccccc2[N+](=O)[O-])CC1,-70.1%
16,O=C(CSc1cccc[n+]1[O-])C12CC3CC(CC(C3)C1)C2,6.16%
17,O=C(Nc1ccccc1)C1=C[C@H](c2ccccc2)C[C@H](OCCCCO)O1,12.7%
18,COc1ccccc1C(=O)Nc1ccnn1C1CCN(CCC(C)c2ccc(C)o2)CC1 (centres unmarked),-88.2%
19,O=C(NCCCN1CCOCC1)c1sc2cc(Cl)ccc2c1Cl,6.47%
20,CCN(CC1CCCN(CCc2cccc(F)c2)C1)C(=O)c1cc(C)oc1C (centres unmarked),-2.34%
21,Cc1ccc(NC(=O)C(c2ccc(Cl)cc2)N2CCOCC2)cc1 (centres unmarked),16.1%
22,Cc1ccc(C(=O)N/C(=C/c2ccc(-c3ccc([N+](=O)[O-])cc3)o2)C(=O)NCCCN(C)C)cc1,-78%

row,Structure (SMILES),"hERG current change (%, negative = inhibition) at 1uM"
1,COc1ccc(C(=O)c2c3ccc(C(F)(F)F)cc3[n+]([O-])n2CCCC(N)=O)cc1,-21.6%
2,COc1ccc(N(C(=O)c2ccc(F)cc2)C2=CC3CCC(C2)N3C)cc1.Cl (centres unmarked),-50.3%
3,O=C(/C=C/c1ccc(Cl)cc1)N1CCN(c2ccccc2[N+](=O)[O-])CC1,-33.6%
4,CCN1CCN(CCCOc2ccccc2-c2ccccc2)CC1.O=C(O)C(=O)O,-16.6%
5,CC(C)CCn1nnnc1C(c1ccccc1)N1CCN(C)CC1 (centres unmarked),9.6%
6,COC(=O)c1[nH]c2ccc(Br)cc2c1NC(=O)CN1CCCCC1CCO (centres unmarked),5.4%
7,CC(C)NC(=O)NS(=O)(=O)c1cnccc1NC1CC2CCC1C2 (centres unmarked),9.06%
8,CCOc1ccc(CN(C)CC(=O)NCc2ccc(F)cc2)cc1,-78.6%
9,COc1ccc(S(=O)(=O)N2CCN(CC(=O)Nc3cccc(F)c3)CC2)cc1,-8.66%
10,CCOc1ccc(NC(=O)CN(C)C(=O)c2ccc(NC3CC3)c([N+](=O)[O-])c2)cc1OCC,-18.3%
11,O=C(Nc1ccc(Cl)c(Cl)c1)N(CCCN1CCOCC1)Cc1cccs1,-41.8%
12,C/C(=N\Nc1nc2ccccc2[nH]1)c1cccs1,-0.576%
13,O=C(c1ccccc1)N1CCN(C(=O)c2ccc([N+](=O)[O-])cc2)CC1,-4.32%
14,CCOc1ccc(C2=CSC3=NCCN23)cc1[N+](=O)[O-],-61%
15,CN(CCCNC(=O)C1CCC(=O)N1Cc1ccccc1Cl)c1ccccc1 (centres unmarked),19.2%
16,CCC1C(=O)CC(c2ccc([N+](=O)[O-])cc2)NC1c1ccc([N+](=O)[O-])cc1 (centres unmarked),-69.7%
17,COc1cc(S(=O)(=O)N2CCOCC2)ccc1NC(=O)c1cc2c(s1)CCC2,3.78%
18,COc1ccc(C)cc1N/C(N)=N/c1nc(C)cc(C)n1,-64.7%
19,CS(=O)(=O)N(CC(=O)N1CCN(Cc2ccccc2)CC1)c1cccc(Cl)c1,-23%
20,CCOC(=O)c1cccc(Nc2ncnc3ccc(C)cc23)c1,-3.73%
21,CCOCCCNC(=O)c1cn(CC)c2ccc(S(=O)(=O)N(C)C3CCCCC3)cc2c1=O,11.3%
22,CCCc1n[nH]c2c1/C(=N\OCC)CC(C)(C)C2,12.8%
